# LDHA block: inhibitors of human lactate dehydrogenase A | P00338 | purified LDHA, NADH/diaphorase-resazurin fluorescence; active compounds read low | activity change, % (values are at about 110 or 230 µM) | hit rate 0.15% among 480,000; in the data active = activity change below about -30%; inconclusive = mostly about -25% to -30%;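 note: plate controls were DMSO wells for no effect and wells without enzyme for full effect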
#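 Human LDH5 (2 nM) was incubated with 0.06 mM NADH and 0.2 mM pyruvate for 5 min at room temperature in Tris pH 7.4. Remaining NADH was coupled through diaphorase/resazurin, and resorufin fluorescence was read at 0 and 20 min.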
# BRCA1 expr act: activators of BRCA1 expression; hit rate 1.1% among 380,000; MCF7-BRCA1-FFLuc reporter, luminescence, 48 h; response scale: scaled: vehicle 0%, 10 µM genistein 100%; Potency, µM (highest dose often 46.1 µM), without a hit: top-dose activation, most hits filed as activators; AID 624202; note: potency is the fitted concentration of half-maximal effect; nearly all actives have a fitted effect of over 80% in size
#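 First, MCF7-BRCA1-FFLuc cells (2000/well) attach for 2 h; next, compounds are pin-added and incubated 48 h at 37 °C; finally, luciferase reagent is added and luminescence read after 15 min.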
# RGS4 inhibitor: blocks human RGS4-accelerated GTP hydrolysis | P49798 | Transcreener GDP fluorescence polarization, RGS4-accelerated GTP hydrolysis | Potency, µM (titrated, usually from 114 µM), for the others: at the highest dose activity change, negative = inhibition, usual class: inhibitors | hit rate 0.039% among 390,000 | AID 504845; note: potency is the fitted concentration of half-maximal effect; % is set by controls: 0 for no effect and ±100 for the full control effect; nearly all actives have a fitted effect of over 75% in size
#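 MLSMR compounds (23 nl, pin-transferred) preincubated 10 min at room temperature with a 500nM (2x) first reagent, then RGS4 at 900nM (2x) plus Transcreener GDP mix added; fluorescence polarization (620/688 nm) read before and after 90 min at 30 °C.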
# p53 reactivation: mutant p53 re-activation in reporter cells. H1299 p53-A138V BP100-luciferase reporter, luminescence, 24 h. Potency, µM (doses to about 92.2 µM), for inactives: at the top dose activity change, positive = activation, usual class: activators. hit rate 0.063% among 320,000. AID 504706; note: potency is the fitted concentration of half-maximal effect; % of control where 0% means no effect; nearly all actives have a fitted effect of over 45% in size
#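 p53-null H1299 cells stably carrying temperature-sensitive p53-A138V and a BP100-luciferase reporter were pinned with compounds (4-point, 1:5 series) and held 24 hrs at 37 deg C. Luminescence was read 10 min after detection reagent.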
# PTHR1 agonist: agonists of human PTHR1 parathyroid hormone receptor; Q03431; HEK293 GP2 PTHR1 cells, GloSensor cAMP luminescence, 1 h; Potency, µM (titrated, usually from 115 µM), for inactives: at the highest dose activation, usual class: activators; hit rate 0.075% among 410,000; AID 743266; note: potency is the fitted concentration of half-maximal effect; nearly all actives have a fitted effect of over 55% in size
# Target sequence (Q03431 whole entry, looked up): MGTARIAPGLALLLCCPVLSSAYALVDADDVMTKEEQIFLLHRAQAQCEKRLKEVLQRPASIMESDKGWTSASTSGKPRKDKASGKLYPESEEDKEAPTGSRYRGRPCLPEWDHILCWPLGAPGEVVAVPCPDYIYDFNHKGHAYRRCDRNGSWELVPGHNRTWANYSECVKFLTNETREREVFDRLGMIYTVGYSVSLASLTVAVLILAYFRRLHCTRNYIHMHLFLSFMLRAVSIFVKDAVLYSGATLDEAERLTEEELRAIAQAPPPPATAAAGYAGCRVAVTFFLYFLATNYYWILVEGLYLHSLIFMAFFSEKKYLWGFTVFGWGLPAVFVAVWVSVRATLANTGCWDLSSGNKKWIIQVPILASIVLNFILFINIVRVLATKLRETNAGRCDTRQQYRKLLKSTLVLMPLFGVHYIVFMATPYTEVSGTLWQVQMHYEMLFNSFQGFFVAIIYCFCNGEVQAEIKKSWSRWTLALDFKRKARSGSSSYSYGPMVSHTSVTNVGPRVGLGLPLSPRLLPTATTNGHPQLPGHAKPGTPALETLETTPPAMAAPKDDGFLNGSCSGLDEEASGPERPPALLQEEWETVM
#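 HEK-293-derived GP2 cells expressing PTHR1 and a GloSensor cAMP reporter, 3,000/well, plated overnight, given luciferin plus IBMX (each 0.5 mM as added) for 1 h at 37 °C, then compound for 1 h at 37 °C. Luminescence was read after 15 min at room temperature.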
# * = called active by the depositor; i = inactive; ? = inconclusive; . = not tested or not shown; ! = not active in a repeat; [ ] = dose if it differs, or a comment. Sampled rows, rich in hits. Any-hit rate of the full collection: about 1.1%. Unless noted, calls come from the whole dose curve; as a rule, active = well fitted curve in the direction sought with a large enough effect; inconclusive = small, poorly fitted or top-dose-only effect, or another doubt; inactive = no such curve, though single readings can be large; an effect the other way counts as inactive or inconclusive.
SMILES,LDHA block,BRCA1 expr act,RGS4 inhibitor,p53 reactivation,PTHR1 agonist
COC(=O)Cn1c(=NC(=O)c2cccc(OC)c2)sc2cc(OC)ccc21,-3,10µM*,3%,9%,i
O=C(O)C(c1c[nH]c2ccc(Cl)cc12)N1CCN(c2nsc3ccccc23)CC1 (configuration not stated),13,.,.,.,.
COc1ccc2oc(=O)c(C(=O)Nc3cccc(C(=O)O)c3)cc2c1,-1,.,17%,.,-22%
CC(=O)Nc1cccc(-c2nnc(-c3ccccc3)o2)c1,-2,6.3µM*,16%[11.4 µM],?,-21%
C=CCn1c(N)c(C(=O)Nc2ccccc2OC)sc1=S,1,-50%,0%,-9%,-3%
COc1cc(C2CC(=O)N3CN(c4ccc(C)c(Cl)c4)CSC3=C2C#N)ccc1O (configuration not stated),59,.,.,.,.
Cc1c(NC(=O)c2ccc(C(C)(C)C)cc2)cccc1[N+](=O)[O-],-4,7.9µM*,14%,?,-40%
CC(=O)c1ccc(OCc2cc(C(=O)N3CC[C@@H]4CCCC[C@H]4C3)no2)cc1,-2,3.2µM*,-37%,?,-72%
O=C(Nc1ccc2c(c1)OCCCO2)c1ccccc1SCc1cccs1,11,.,.,.,.
S=C(NCCc1ccccc1)NC1CCCCCC1,-6,?,27%,26%,-9%[57.5 µM]
Cc1ccc(NC(=O)CCN2C(=O)C3CCCCC3C2=O)c(O)c1 (configuration not stated),-3,-7%,-6%,9%,i
O/N=C(/CCc1ccccc1)c1ccc2c(c1)OCCO2,-2,2.8µM*,21%,?,-18%
COc1ccc(Cc2nc3ccc(C(=O)N(C)Cc4nccn4C)cc3o2)cc1,-2,6%,.,.,i
O=C1NC(CCc2ccccc2)C(=O)N1Cc1coc(-c2cccc(F)c2)n1 (configuration not stated),-1,.,.,.,.
COc1ccc(-c2ccc3oc(-c4ccsc4)cc(=O)c3c2)cc1F,1,10%,0%,1%,-8%
CC(=O)NC1=NN(C(C)=O)C(c2cccc(OCc3ccccc3F)c2)S1 (configuration not stated),0,.,.,.,.
CCN(CC)CCNC(=O)c1ccc2c(c1)NC(=O)C(CS(=O)(=O)Cc1cccc(Br)c1)N2 (configuration not stated),8,.,12%,.,?
CCCn1c(C)cc(C(=O)CN2C(=O)NC3(CCCCCC3)C2=O)c1C,3,75%,.,.,-20%
CC(C)(C)C1C/C(=C/c2cccs2)c2nc3ccccc3c(C(=O)O)c2C1 (configuration not stated),9,.,.,.,.
c1ccc2sc(CCCCc3nc4ccccc4s3)nc2c1,-19,.,.,.,.
COc1cc(OC)cc(C(=O)Nc2ccc3nc4n(c(=O)c3c2)CCCCC4)c1,-3,4.5µM*,7%,20%,-20%
Cc1[nH]nc(SCC(=O)N2CCCCCC2)c1[N+](=O)[O-],-16,7.9µM*,0%,7%,i
N=C1/C(=C/c2ccc(OCc3ccccc3)cc2)C(=O)N=C2SC(CC(=O)N3CCOCC3)=NN12,-6,14µM*,-26%,?,i
Cc1ccc2c(c1)NC(=O)c1cccnc1N2,1,4.5µM*,-52%,23%,-40%[57.5 µM]
Cc1ccc(/C=C/C(=O)NCCCc2ccccc2)cc1,-4,-18%,-20%,?,-3%
SMILES,LDHA block,BRCA1 expr act,RGS4 inhibitor,p53 reactivation,PTHR1 agonist
COC(=O)c1cc(-c2ccc(OC(C)C)cc2)nc2ccccc12,1,.,.,.,.
Cc1ccn2c(Nc3ccc4c(c3)OCCO4)c(-c3ccsc3)nc2c1,4,.,.,.,.
C=CCn1c2ccccc2c(=O)c2cc(C#CC[C@@H](C)O)ccc21,-3,3.5µM*,-4%,?,-22%
O=C(COC(=O)c1cc2ccccc2oc1=O)Nc1ccc(F)cc1F,-4,10µM*,13%[11.4 µM],29%,-13%
O=C(NNC(=S)Nc1ccccc1Cl)c1ccccc1,0,13µM*,-25%,?,-18%
C[C@H](N)C(=O)O,.,.,i,.,.
O=C(Nc1ccccc1)c1ccc(NC(=O)C2CC2)cc1,-1,4µM*,6%,7%,i
O=c1[nH]cccc1-c1nc2ccccc2[nH]1,-2,8.9µM*,8%,16%,i
COc1ccc2nc(NC(=O)CSc3ccccc3)sc2c1,-1,10µM*,17%,18%,-11%
CCOC(=O)c1nn(-c2ccccc2)cc1O,-7,?,3%,10%,i
O=C(CCNC(=O)c1ccccc1Cl)Nc1nc2ccccc2s1,-17,11µM*,12%,4%,-28%
O=C(/C=C/c1cccc(O)c1)c1cccs1,4,.,.,.,.
Cc1cccc(Nc2nc3c(s2)CCCC3)c1,6,10µM*,?,?,-33%
Cc1ccc2nc(-c3cccnc3)oc2c1,-6,3.2µM*!,35%[11.4 µM],29%,-11%
COc1ccc(C(=O)NCCS(=O)(=O)NCCc2ccccc2)cc1,-8,4.5µM*,4%,11%,-15%
c1ccc(-c2nc3ccccc3s2)nc1,-13,8.9µM*,13%,?,-17%
O=C(Cc1ccc(Br)cc1)N1CCN(c2cccc(Cl)c2)CC1,1,.,.,.,.
Cc1oc(-c2ccccc2)nc1CS(=O)CC(=O)N1CCc2ccccc21 (configuration not stated),-7,.,.,.,.
CCCNC(=O)c1cc(-c2ccc(Br)cc2)on1,-6,1.8µM*,-23%,?,i
C=CCc1c(C)nc2c(-c3ccccc3)cnn2c1N1CCOCC1,-6,2.2µM*,-8%,?,i
COc1ccc(-c2coc3cc(O)c(OC)cc3c2=O)cc1,0,?,13%,?,-26%
Fc1ccc(-c2nnc(-c3ccc(Cl)cc3Cl)o2)cc1,-2,?,-10%,?,i
Cc1ccc2[nH]c(SCC(=O)N3CCOCC3)nc2c1C,-3,8.9µM*,10%,?,i
O=C1/C(=C/c2ccc(O)cc2)COc2ccccc21,-1,0%,0%,40µM*,-91%
COc1cc(Nc2c(C#N)cnc3ccccc23)cc(OC)c1OC,11,.,.,.,.
SMILES,LDHA block,BRCA1 expr act,RGS4 inhibitor,p53 reactivation,PTHR1 agonist
O=C(CCNc1ccc(Cl)cc1)c1cccs1,-3,2%,-19%,16µM*,i
O=C(NCc1ccccn1)c1cc(-c2ccccc2)on1,-13,?,-15%,?,i
COc1ccc2c(c1)CC/C2=N\OC(=O)c1ccccc1C,-8,11µM*,3%,?,-45%
CC(C)=CC(=O)N(Cc1cccs1)C1CC1,4,.,.,.,.
Cc1cc(C(=O)COC(=O)c2ccccc2O)c(C)n1Cc1cccs1,1,-92%,-33%,-10%,-38%
Cc1c(CCNC=O)cc(C)c2c3c(oc12)CCCC3,1,10µM*,-8%,.,-10%
O=C(Nc1ccc(SC(F)F)cc1)c1ccccc1F,1,?,-27%,?,-42%
Cc1ccc(-c2cc3ccccn3c2)cc1C,0,.,.,.,.

# Source: PubChem BioAssay (National Center for Advancing Translational Sciences (NCATS))
